According to PubChem BioAssay (Tox21):
Unmarked numbers belong to inactive results. Results filed as inconclusive are left out. A call without a number means that no potency is given here. The source made the active and inactive calls. Unless noted, the call rests on the fitted dose curve; in most records, active means well fitted curve in the direction sought with a large enough effect in the repeat runs; inconclusive means weak or mixed curves; inactive means no such curve, though single readings can be large; an effect the other way counts as inactive or inconclusive.

Columns and labels:
[1] = qHTS assay to identify small molecule agonists of the TGF-beta/Smad signaling pathway - cell viability counter screen (AID 1346829); further: top concentration of the series differs between compounds; nearly all actives have a fitted effect of over 45% in size
How it was run: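 HEK 293T SBE-bla line, 5 hr compound exposure at 37 C, multiplexed CellTiter-Glo viability read by luminescence.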

[2] = qHTS assay to identify small molecule agonists of the TGF-beta/Smad signaling pathway (AID 1346859; active means well fitted activation curve with a large enough effect in the signal ratio in the repeat runs, not every such curve was filed as active; the % refers to the signal ratio; further: series mostly up to about 77 µM)
How it was run: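 Smad-responsive beta-lactamase reporter cells (HEK 293T) received compounds from DMSO stocks after overnight attachment, were incubated 5 hr, then treated 2 hr with FRET substrate before dual-emission fluorescence measurement (405 nm excitation).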

[3] = Human pregnane X receptor (PXR) small molecule agonists, qHTS cell viability counter screen (AID 1346977); further: nearly all actives have a fitted effect of over 50% in size
How it was run: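 Measures live-cell protease fluorescence (CellTiter-Fluor) in PXR-Luc HepG2 cells treated 24hr with compounds at 37C. Cells had 5hr to attach before pin transfer of DMSO solutions.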

[4] = Caspase-3/7 induction in HepG2 cells by small molecules, qHTS assay (AID 1346978); further: nearly all actives have a fitted effect of over 15% in size
How it was run: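 Wild-type HepG2 cells (2,000/well) were settled 5 h at 37 C, 5% CO2, then exposed to compounds in DMSO for 17 h. Caspase-3/7 activity was read by luminescence 30 min after adding Caspase-Glo 3/7 reagent at room temperature.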

[5] = Caspase-3/7 induction in CHO-K1 cells by small molecules, qHTS cell viability counter screen (AID 1346979); further: nearly all actives have a fitted effect of over 35% in size
How it was run: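 In the same wells as the caspase read, viability of compound-treated wild-type CHO-K1 cells was assessed using CellTiter-Fluor, added after 16hr at 37C and measured by fluorescence following 1hr further incubation.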

[6] = Caspase-3/7 induction in CHO-K1 cells by small molecules, qHTS assay (AID 1346980); further: nearly all actives have a fitted effect of over 15% in size
How it was run: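 Wild-type cells were seeded at 1,500 per well and settled 5 hr at 37 C, 5% CO2, then exposed to DMSO-dissolved compounds for 17 hr. Caspase-Glo 3/7 reagent was added, and luminescence was read after 30min at room temperature.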

[7] = Caspase-3/7 induction in HepG2 cells by small molecules, qHTS cell viability counter screen (AID 1346981); further: series mostly up to about 92 µM; nearly all actives have a fitted effect of over 30% in size
How it was run: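 After a 5-hr attachment period at 37 C and 5% CO2, wild-type HepG2 cells received compounds in DMSO. Sixteen hours later CellTiter-Fluor was dispensed and the fluorescent signal quantified after a further hour.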

[8] = target: Nuclear receptor subfamily 1 group I member 2 (Homo sapiens) (UniProt O75469); assay: Human pregnane X receptor (PXR) small molecule agonists, qHTS assay (AID 1346982); further: nearly all actives have a fitted effect of over 35% in size
How it was run: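 Tox21 qHTS; PXR-Luc HepG2; compounds pinned from DMSO; 24 hr, 37 C; ONE-Glo luciferase detection, 30 min room temperature.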

[9] = target: Nuclear receptor subfamily 1 group I member 2 (Rattus norvegicus) (UniProt Q9R1A7); assay: Rat pregnane X receptor (rPXR) activation by small molecules, qHTS assay (AID 1346983); settings: rPXR luciferase reporter cells, One-Glo luminescence, 24 h; max activation: active compounds read high; further: nearly all actives have a fitted effect of over 20% in size
How it was run: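 Cell-based rPXR luciferase reporter assay, 2,000 cells per well, rested 5hr at 37 C before compound addition in DMSO, then 24 hr at 37 C. One-Glo reagent was added and luminescence read after 30 min at room temperature.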

[10] = target: Nuclear receptor subfamily 1 group I member 2 (Homo sapiens) (UniProt O75469); assay: CYP3A4 induction through human pregnane X receptor (PXR) by small molecules, qHTS assay (AID 1346984); further: nearly all actives have a fitted effect of over 40% in size
How it was run: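 Cells (DPX-2; HepG2 with PXR element plus CYP3A4-promoter luciferase) settled 5hr, then were treated 24hr at 37C. A 3hr, 3uM-final Luciferin-IPA step preceded luminescence measurement with One-Glo.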

[11] = target: Cytochrome P450 2D6 (Homo sapiens) (UniProt P10635); assay: Cytochrome P450 Family 2 Subfamily D Member 6 (CYP2D6) small molecule antagonists: luciferase reporter qHTS assay (AID 1671196); further: nearly all actives have a fitted effect of over 50% in size; further: potency means the concentration at half of the fitted maximal effect; on activity change, negative = inhibition: series mostly up to about 120 µM
How it was run: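 Room-temperature luminescent CYP2D6 activity assay: compound preincubated 10 min with enzyme–substrate mix, NADPH-initiated reaction 1 h, detection reagent 20 min before reading.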

[12] = target: Cytochrome P450 2C19 (Homo sapiens) (UniProt P33261); assay: Cytochrome P450 Family 2 Subfamily C Member 19 (CYP2C19) small molecule antagonists: luciferase reporter qHTS assay (AID 1671197); further: nearly all actives have a fitted effect of over 65% in size; further: potency means the concentration at half of the fitted maximal effect; on activity change, negative = inhibition: series mostly up to about 120 µM
How it was run: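 First, compounds are pinned into enzyme-substrate mix and held 10 min at room temperature. Second, NADPH regeneration solution is added and plates incubate 1 h at 37C. Third, detection reagent is added and luminescence read after 20 min.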

[13] = target: Cytochrome P450 2C9 (Homo sapiens) (UniProt P11712); assay: Cytochrome P450 Family 2 Subfamily C Member 9 (CYP2C9) small molecule antagonists: luciferase reporter qHTS assay (AID 1671198); further: nearly all actives have a fitted effect of over 50% in size; further: potency means the concentration at half of the fitted maximal effect; on activity change, negative = inhibition: series mostly up to about 120 µM
How it was run: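 CYP2C9 activity was measured with a P450-Glo proluciferin substrate. Enzyme–substrate mix was held with compound for 10 min at room temperature, then NADPH regeneration solution was added for 1 h at 37C. Luciferin product was read as luminescence.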

[14] = target: Cytochrome P450 1A2 (Homo sapiens) (UniProt P05177); assay: Cytochrome P450 Family 1 Subfamily A Member 2 (CYP1A2) small molecule antagonists: luciferase reporter qHTS assay (AID 1671199); further: nearly all actives have a fitted effect of over 50% in size; further: potency means the concentration at half of the fitted maximal effect; on activity change, negative = inhibition: series mostly up to about 120 µM
How it was run: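 Room-temperature CYP1A2 reaction with proluciferin substrate: compounds added from DMSO, 10 min preincubation, NADPH regeneration for 1 h. Luciferin detection reagent then added; luminescence recorded as RLU.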

[15] = target: Voltage-gated inwardly rectifying potassium channel KCNH2 (Homo sapiens) (UniProt Q12809); assay: Human Ether-a-go-go-Related Gene (hERG) channel small molecule antagonists: fluorescence cell-based qHTS assay (AID 1671200)
How it was run: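 Quantitative HTS in hERG-U2OS cells: thallium entry through the channel reports activity, read as continuous 480/540 nm fluorescence over 2 min after stimulus addition.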

[16] = target: Cytochrome P450 3A4 (Homo sapiens) (UniProt P08684); assay: Cytochrome P450 Family 3 Subfamily A Member 4 (CYP3A4) small molecule antagonists: luciferase reporter qHTS assay (AID 1671201)
How it was run: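 Inhibition of CYP3A4 is measured as loss of light: the enzyme converts a proluciferin substrate to luciferin, detected luminescently. Reaction ran 1 h at room temperature with NADPH regeneration after a 10 min compound preincubation.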

Sequence of Cytochrome P450 2D6 (Homo sapiens) (P10635 whole entry, looked up): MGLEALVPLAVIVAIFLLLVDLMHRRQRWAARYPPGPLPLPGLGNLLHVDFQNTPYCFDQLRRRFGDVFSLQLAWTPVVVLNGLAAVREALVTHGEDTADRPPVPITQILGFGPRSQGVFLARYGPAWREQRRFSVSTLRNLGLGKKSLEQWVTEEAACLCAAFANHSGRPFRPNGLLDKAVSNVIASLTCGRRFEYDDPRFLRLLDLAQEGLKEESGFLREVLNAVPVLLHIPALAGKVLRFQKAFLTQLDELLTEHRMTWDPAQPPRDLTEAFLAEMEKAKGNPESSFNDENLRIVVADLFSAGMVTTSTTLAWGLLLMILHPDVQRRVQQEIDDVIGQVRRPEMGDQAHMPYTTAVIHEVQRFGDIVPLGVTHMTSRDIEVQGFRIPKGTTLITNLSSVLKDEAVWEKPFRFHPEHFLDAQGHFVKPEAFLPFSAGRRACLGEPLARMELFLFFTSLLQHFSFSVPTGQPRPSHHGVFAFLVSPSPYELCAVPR
Sequence of Cytochrome P450 3A4 (Homo sapiens) (P08684 whole entry, looked up): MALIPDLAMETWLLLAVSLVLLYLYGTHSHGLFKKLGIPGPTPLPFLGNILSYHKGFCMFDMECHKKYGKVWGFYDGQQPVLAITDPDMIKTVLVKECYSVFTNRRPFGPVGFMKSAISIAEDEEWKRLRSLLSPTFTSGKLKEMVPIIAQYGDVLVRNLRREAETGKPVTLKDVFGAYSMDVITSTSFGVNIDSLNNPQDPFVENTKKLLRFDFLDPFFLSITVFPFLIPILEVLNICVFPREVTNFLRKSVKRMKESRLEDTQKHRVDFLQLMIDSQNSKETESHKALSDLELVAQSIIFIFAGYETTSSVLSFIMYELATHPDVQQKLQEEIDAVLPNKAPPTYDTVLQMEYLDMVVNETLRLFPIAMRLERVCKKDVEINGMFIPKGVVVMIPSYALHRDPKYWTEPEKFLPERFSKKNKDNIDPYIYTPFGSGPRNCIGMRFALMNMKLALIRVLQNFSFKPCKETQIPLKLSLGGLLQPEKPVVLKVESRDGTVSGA
Sequence of Cytochrome P450 1A2 (Homo sapiens) (P05177 whole entry, looked up): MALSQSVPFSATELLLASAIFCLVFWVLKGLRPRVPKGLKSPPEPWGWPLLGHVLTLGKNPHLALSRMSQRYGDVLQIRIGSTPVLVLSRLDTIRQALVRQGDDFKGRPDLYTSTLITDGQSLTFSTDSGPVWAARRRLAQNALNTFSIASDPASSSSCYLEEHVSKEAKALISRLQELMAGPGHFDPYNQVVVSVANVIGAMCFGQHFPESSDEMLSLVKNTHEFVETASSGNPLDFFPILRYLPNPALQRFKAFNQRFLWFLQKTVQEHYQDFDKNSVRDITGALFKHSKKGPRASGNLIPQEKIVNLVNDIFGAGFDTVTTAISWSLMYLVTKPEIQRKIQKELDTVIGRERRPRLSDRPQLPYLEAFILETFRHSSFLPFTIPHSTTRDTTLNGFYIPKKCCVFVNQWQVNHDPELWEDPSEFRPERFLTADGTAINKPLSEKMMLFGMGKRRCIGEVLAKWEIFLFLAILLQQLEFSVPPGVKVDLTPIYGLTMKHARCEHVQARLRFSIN
Sequence of Cytochrome P450 2C19 (Homo sapiens) (P33261 whole entry, looked up): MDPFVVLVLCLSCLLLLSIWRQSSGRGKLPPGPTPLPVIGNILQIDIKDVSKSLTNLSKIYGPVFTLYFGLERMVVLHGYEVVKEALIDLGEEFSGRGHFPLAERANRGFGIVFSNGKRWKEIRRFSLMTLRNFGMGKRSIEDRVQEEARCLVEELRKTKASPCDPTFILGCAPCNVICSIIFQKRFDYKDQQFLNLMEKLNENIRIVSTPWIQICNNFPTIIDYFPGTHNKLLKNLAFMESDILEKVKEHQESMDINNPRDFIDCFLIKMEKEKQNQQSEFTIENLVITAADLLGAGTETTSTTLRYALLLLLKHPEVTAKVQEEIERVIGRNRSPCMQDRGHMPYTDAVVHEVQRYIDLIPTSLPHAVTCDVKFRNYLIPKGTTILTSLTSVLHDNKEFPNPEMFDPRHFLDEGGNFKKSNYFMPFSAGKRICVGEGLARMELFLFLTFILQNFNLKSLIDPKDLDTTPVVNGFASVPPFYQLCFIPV
Sequence of Cytochrome P450 2C9 (Homo sapiens) (P11712 whole entry, looked up): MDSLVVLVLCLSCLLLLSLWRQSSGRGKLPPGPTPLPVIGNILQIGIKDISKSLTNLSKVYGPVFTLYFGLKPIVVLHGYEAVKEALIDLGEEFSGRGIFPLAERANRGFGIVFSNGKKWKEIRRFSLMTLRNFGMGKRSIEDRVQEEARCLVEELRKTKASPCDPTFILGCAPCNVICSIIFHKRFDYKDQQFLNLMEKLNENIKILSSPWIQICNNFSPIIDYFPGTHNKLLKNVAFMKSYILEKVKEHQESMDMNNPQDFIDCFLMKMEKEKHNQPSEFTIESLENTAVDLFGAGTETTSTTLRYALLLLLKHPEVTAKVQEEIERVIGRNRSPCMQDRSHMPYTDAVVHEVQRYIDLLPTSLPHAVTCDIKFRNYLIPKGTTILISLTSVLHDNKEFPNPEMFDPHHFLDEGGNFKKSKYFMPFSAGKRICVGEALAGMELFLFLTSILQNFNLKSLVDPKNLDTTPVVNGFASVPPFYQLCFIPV
Sequence of Voltage-gated inwardly rectifying potassium channel KCNH2 (Homo sapiens) (Q12809 whole entry, looked up): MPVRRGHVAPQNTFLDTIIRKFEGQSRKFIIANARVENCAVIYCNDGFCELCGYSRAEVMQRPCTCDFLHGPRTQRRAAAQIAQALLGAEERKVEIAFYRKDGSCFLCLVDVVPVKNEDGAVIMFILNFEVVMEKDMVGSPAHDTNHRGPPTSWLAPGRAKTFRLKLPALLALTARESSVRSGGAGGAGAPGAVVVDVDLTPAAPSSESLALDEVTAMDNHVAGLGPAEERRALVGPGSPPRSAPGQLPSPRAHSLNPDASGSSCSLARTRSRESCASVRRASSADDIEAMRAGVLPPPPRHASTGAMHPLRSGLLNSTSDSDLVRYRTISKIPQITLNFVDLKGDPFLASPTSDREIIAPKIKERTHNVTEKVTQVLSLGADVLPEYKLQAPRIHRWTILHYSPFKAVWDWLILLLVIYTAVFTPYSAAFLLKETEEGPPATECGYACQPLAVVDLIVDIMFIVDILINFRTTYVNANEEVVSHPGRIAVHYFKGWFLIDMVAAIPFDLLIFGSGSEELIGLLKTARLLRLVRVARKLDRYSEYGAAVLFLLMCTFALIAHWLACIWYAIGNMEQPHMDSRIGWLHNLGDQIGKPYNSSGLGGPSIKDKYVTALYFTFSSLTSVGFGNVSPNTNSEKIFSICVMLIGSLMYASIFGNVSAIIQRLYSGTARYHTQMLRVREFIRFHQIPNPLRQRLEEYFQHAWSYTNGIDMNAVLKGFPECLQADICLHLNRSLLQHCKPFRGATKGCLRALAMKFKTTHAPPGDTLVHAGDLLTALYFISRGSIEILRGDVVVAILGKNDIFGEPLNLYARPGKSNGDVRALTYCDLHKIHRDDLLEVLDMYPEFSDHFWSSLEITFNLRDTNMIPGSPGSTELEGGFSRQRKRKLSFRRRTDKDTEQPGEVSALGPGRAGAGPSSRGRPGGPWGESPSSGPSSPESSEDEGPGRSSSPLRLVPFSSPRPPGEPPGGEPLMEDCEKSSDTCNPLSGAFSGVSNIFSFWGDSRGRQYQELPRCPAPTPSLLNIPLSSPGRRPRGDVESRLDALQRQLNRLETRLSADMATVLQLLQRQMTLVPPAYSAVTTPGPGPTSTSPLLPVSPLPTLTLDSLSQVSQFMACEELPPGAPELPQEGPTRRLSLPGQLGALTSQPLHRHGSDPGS
Sequence of Nuclear receptor subfamily 1 group I member 2 (Rattus norvegicus) (Q9R1A7 whole entry, looked up): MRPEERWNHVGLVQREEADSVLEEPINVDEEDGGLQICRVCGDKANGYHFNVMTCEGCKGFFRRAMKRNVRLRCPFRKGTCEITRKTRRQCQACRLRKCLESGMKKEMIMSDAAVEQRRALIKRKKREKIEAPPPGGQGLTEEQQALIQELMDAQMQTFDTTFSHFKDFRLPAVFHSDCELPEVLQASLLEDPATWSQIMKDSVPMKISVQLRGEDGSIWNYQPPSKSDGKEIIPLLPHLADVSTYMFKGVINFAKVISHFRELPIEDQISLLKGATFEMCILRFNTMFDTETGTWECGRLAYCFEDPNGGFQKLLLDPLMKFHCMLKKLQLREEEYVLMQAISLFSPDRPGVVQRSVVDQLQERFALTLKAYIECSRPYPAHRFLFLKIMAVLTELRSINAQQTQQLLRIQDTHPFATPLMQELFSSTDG
Sequence of Nuclear receptor subfamily 1 group I member 2 (Homo sapiens) (O75469 whole entry, looked up): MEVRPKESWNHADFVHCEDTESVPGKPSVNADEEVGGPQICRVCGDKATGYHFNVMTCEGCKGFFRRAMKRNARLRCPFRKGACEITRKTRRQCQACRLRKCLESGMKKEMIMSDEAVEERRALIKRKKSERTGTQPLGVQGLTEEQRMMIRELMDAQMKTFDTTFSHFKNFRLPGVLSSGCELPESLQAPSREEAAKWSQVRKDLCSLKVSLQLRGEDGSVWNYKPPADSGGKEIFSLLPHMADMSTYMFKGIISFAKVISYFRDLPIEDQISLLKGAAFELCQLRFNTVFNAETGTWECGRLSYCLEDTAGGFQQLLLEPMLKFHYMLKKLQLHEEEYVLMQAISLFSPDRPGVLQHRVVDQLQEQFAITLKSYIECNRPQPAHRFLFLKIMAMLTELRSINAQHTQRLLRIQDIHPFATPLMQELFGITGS

With `O=C(Nc1cccc(C2=NCCN2)c1)Nc1cccc(C2=NCCN2)c1` the activity change, negative = cytotoxicity [1] was -14.4% [at 15.8 µM], the activation [2] was 0.662% [at 15.8 µM] and the activity change, negative = cytotoxicity [3] was 1.2% [at 19 µM]. The caspase activation [4] was -0.792% [at 19 µM], the activity change, negative = cytotoxicity [5] was 4% [at 19 µM] and the caspase-3/7 activation [6] was 0.277% [at 19 µM]. The activity change, negative = cytotoxicity [7] was 2.76% [at 19 µM], the activation [8] was -0.413% [at 19 µM] and the max activation [9] was -0.171%. For the same compound, the outcome [10] was “inactive”, the Potency [11] was 16.9 µM (active) and the activity change, negative = inhibition [12] was -6.53% [at 23.6 µM]. It also gave an activity change, negative = inhibition [13] of 0.456% [at 23.6 µM], an activity change, negative = inhibition [14] of 12% [at 23.6 µM] and an activity change, negative = inhibition [15] of 4.21% [at 15.8 µM].
In the case of `CN=C(NC#N)NCCSCc1csc(N=C(N)N)n1`, the outcome [1] is reported as “inactive”, the outcome [2] is reported as “inactive” and the Potency [3] is reported as “inactive”. The outcome [4] was “inactive”, the Potency [5] was “inactive” and the outcome [6] was “inactive”. The Potency [7] was “inactive” and the Potency [15] was “inactive”.
With `CN[C@@H]1[C@H](O)[C@H](NC)[C@H]2O[C@@]3(O)C(=O)C[C@@H](C)O[C@H]3O[C@@H]2[C@H]1O` the outcome [1] was “inactive”, the outcome [2] was “inactive” and the Potency [3] was “inactive”. The outcome [4] was “inactive”, the Potency [5] was “inactive” and the outcome [6] was “inactive”. The Potency [7] was “inactive”, the Potency [8] was “inactive” and the max activation [9] was -0.189%. The outcome [10] was “inactive”, the Potency [13] was “inactive” and the Potency [15] was “inactive”.
For `Cc1cccc(Nc2ccncc2S(=O)(=O)NC(=O)NC(C)C)c1`, the outcome [1] was “inactive”, the outcome [2] was “inactive” and the Potency [3] was “inactive”. For the same compound, the outcome [4] was “inactive”, the outcome [6] was “inactive” and the Potency [7] was “inactive”. For the same compound, the max activation [9] was -0.7%, the Potency [11] was “inactive” and the Potency [13] was 13.8 µM (active). The Potency [14] was “inactive” and the Potency [15] was “inactive”.
For `CCCCCCCCCCC`, the outcome [1] was “inactive”, the outcome [2] was “inactive” and the Potency [3] was “inactive”. The outcome [4] was “inactive”, the Potency [5] was “inactive” and the outcome [6] was “inactive”. For the same compound, the Potency [8] was “inactive”, the Potency [11] was “inactive” and the Potency [12] was “inactive”. The Potency [13] was 79.6 µM (active), the Potency [14] was “inactive” and the Potency [15] was “inactive”. For the same compound, the Potency [16] was “inactive”.
For `CCCCCCCCCOCC1CO1` (centres undefined), the outcome [1] was “inactive”, the outcome [2] was “inactive” and the Potency [3] was “inactive”. For the same compound, the Potency [5] was “inactive”, the outcome [6] was “inactive” and the Potency [12] was 52.2 µM (active). The Potency [13] was 82.8 µM (active) and the Potency [15] was “inactive”.
With `CC(C)(CO)[C@@H](O)C(=O)NCCCO` the outcome [1] was “inactive”, the outcome [2] was “inactive” and the Potency [3] was “inactive”. For the same compound, the Potency [5] was “inactive”, the outcome [6] was “inactive” and the Potency [7] was “inactive”. The Potency [8] was “inactive”, the max activation [9] was -0.489% and the outcome [10] was “inactive”. For the same compound, the Potency [11] was “inactive”, the Potency [12] was “inactive” and the Potency [13] was “inactive”. For the same compound, the Potency [14] was “inactive”, the Potency [15] was “inactive” and the Potency [16] was “inactive”.
For `C=CCOc1c(Br)cc(C(C)(C)c2cc(Br)c(OCC=C)c(Br)c2)cc1Br`, the outcome [1] was “inactive”, the outcome [2] was “inactive” and the Potency [3] was “inactive”. The Potency [5] was “inactive”, the outcome [6] was “inactive” and the Potency [7] was “inactive”. For the same compound, the Potency [12] was 24.6 µM (active), the Potency [13] was “inactive” and the Potency [14] was “inactive”. The Potency [16] was “inactive”.
In the case of `C=C[Si](C)(C)O[Si](C)(C)C=C`, the outcome [1] is reported as “inactive”, the outcome [2] is reported as “inactive” and the Potency [3] is reported as “inactive”. The outcome [4] was “inactive”, the Potency [5] was “inactive” and the outcome [6] was “inactive”. For the same compound, the Potency [8] was “inactive”, the Potency [11] was “inactive” and the Potency [13] was “inactive”. The Potency [14] was “inactive”, the Potency [15] was “inactive” and the Potency [16] was “inactive”.
For `CCCCC(C)C(=O)O` (centres undefined), the outcome [1] was “inactive”, the outcome [2] was “inactive” and the Potency [3] was “inactive”. The outcome [4] was “inactive”, the Potency [5] was “inactive” and the outcome [6] was “inactive”. For the same compound, the Potency [8] was “inactive”, the Potency [11] was “inactive” and the Potency [14] was 39.9 µM (active). For the same compound, the Potency [15] was “inactive”.
